Reference: PubChem BioAssay (NCATS)
Records with an inconclusive call do not appear. Activity calls are given as the source filed them. Calls follow the shape of the dose curve; as a rule, active = well fitted inhibition curve with a large enough effect; inconclusive = small, poorly fitted or top-dose-only effect; inactive = flat fitted curve, though single readings scatter. Peptide text beside a SMILES is read from it.

The compounds below were run on CRL-7250 (assay: qHTS assay to identify novel small-molecules to repurpose for Merkel cell carcinoma treatment (AID 1296009; also: nearly all actives have a fitted effect of over 60% in size)). Details: MCC and control cell lines, CellTiter-Glo viability, 72 h; series mostly up to 92 µM; activity change, negative = cytotoxicity: at the top concentration.
Method in brief: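 After compound transfer in DMSO, plates were kept 72 hr at 37 degree celsius. Luminescent ATP signal from CellTiter-Glo served as viability measure, normalized against DMSO and no-cell controls.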

| Compound | outcome |
| --- | --- |
| CC(NC(=O)[C@H](Cc1ccccc1)NC(=O)OCc1ccccc1)C(=O)CF (stereo not given in full) | inactive |
| O=C1COc2nccc(-c3ccccc3F)c2CN1Cc1cc(C(F)(F)F)cc(C(F)(F)F)c1 | inactive |
| C=C(C(=O)OC)[C@]12O[C@@](C)(CC[C@@]3(O)/C(=C\C)C(=O)O[C@]3(C)C[C@@H]1OC(=O)C(CO)CN1CCCC1C(=O)O)CC2=O (stereo not given in full) | inactive [at 17.4 µM] |
| CCCC(N[C@@H](C)C(=O)N1[C@H](C(=O)O)C[C@@H]2CCCC[C@@H]21)C(=O)OCC (stereo not given in full) | inactive |
| COC(=O)C1=COC(O[C@@H]2O[C@H](CO)[C@@H](O)[C@H](O)[C@H]2O)[C@H]2[C@@H]1[C@H](OC(=O)CCc1ccc(O)cc1)C[C@]2(C)O (stereo not given in full) | inactive [at 17.4 µM] |
| C[C@@H]1CCC2C(C)(C)[C@H](O)CC[C@]2(C)[C@@]12Cc1c(O)cc3c(c1O2)CN([C@@H](CCC(=O)O)C(=O)O)C3=O (stereo not given in full) | inactive [at 17.4 µM] |
| CC(=O)O[C@@H]1C(=O)C(C)=C(CCC(C)CC(=O)O)[C@@]2(C)CCCC(C)(C)C12 (stereo not given in full) | inactive |
| CC1(C)CCCC2(C)C=C(C(=O)O)C(O)CC12 (stereo not given) | inactive |
| C[C@@H]1O[C@@H](OC2C(CO)OC(OCC3OC(OC(=O)[C@]45CCC(C)(C)CC4C4=CCC6[C@@]7(C)CC[C@@H](O)[C@](C)(C(=O)O)C7CC[C@@]6(C)[C@]4(C)CC5)C(O)C(O)C3O)C(O)C2O)[C@H](O)[C@H](O)[C@H]1O (stereo not given in full) | inactive [at 9.27 µM] |
| C/C=C/C=C/C(O)=C1/C(=O)[C@]2(C)C(=O)[C@@](C)(O)[C@H]1[C@H]([C@@]1(C)OC(=O)C(C)=C1O)[C@H]2C(=O)CC/C=C/C | inactive [at 17.4 µM] |
| CC1(C)O[C@@]2(C)CC[C@@H]1C[C@@H]2OC1OC(CO)C(O)C(O)C1O (stereo not given in full) | inactive |
| C=C1CC23CC1CCC2C12OC(=O)C(C)(CCC1O)C2C3C(=O)O (stereo not given) | inactive |
| FC(F)(F)c1cc(C(F)(F)F)c2ccc3nc(-c4nnco4)cn3c2n1 | inactive |
| CCNC(=O)[C@@H]1CCCN1C(=O)[C@H](CCCN=C(N)N)NC(=O)[C@H](CC(C)C)NC(=O)[C@@H](C)NC(=O)[C@H](Cc1ccc(O)cc1)NC(=O)[C@H](CO)NC(=O)[C@H](Cc1c[nH]c2ccccc12)NC(=O)[C@H](Cc1cnc[nH]1)NC(=O)[C@@H]1CCC(=O)N1 | inactive [at 17.4 µM] |
| CC(C)(C)NCC(O)COc1cccc2c1CCCC2=O (stereo not given) | inactive |
| CC1(C)CC[C@]2(C(=O)O)CC[C@]3(C)C(=CCC4[C@@]5(C)C[C@H](O)[C@H](O[C@@H]6OC[C@H](O)[C@H](O)[C@H]6O)[C@@](C)(CO)C5CC[C@]43C)[C@@H]2C1 (stereo not given in full) | inactive [at 17.4 µM] |
| OC1COC(OCC2OC(OCCc3ccccc3)C(O)C(O)C2O)C(O)C1O (stereo not given) | inactive [at 17.4 µM] |
| CCn1nnnc1NCc1ccc(C(C)C)cc1 | inactive |
| CC1NC(=O)CNC(=O)C(C(C)C)NC(=O)C2CCCN2C(=O)C(C(C)C)NC(=O)C(Cc2c[nH]c3ccccc23)NC1=O (stereo not given) (cyclo(GAWVPV); configuration not given here) | inactive [at 17.4 µM] |
| O=C(Cc1ccc(-c2ccccc2)cc1)NC1CCC1 | inactive |
| C/C=C(\C)C1C(C)=CC2CCC(OS(=O)(=O)O)C(C)C2C1/C=C/C=C/C(=O)O (stereo not given) | inactive [at 17.4 µM] |
| CC(=O)c1c(C)cc(O[C@@H]2O[C@H](CO)[C@@H](O)[C@H](O)[C@H]2O)cc1O | inactive |
| Cc1c(C(=O)NCc2cccnc2)nn(-c2ccc(Cl)cc2Cl)c1-c1ccc(Cl)cc1 | inactive |
| COC1C2=C(COC2=O)C2(C)CCCC(C)(CO)C2C1OC(=O)c1ccccc1 (stereo not given) | inactive [at 17.4 µM] |
| Cc1nc2cc(C(=O)NCc3ccccn3)nn2c(C)c1Cc1cccc(Cl)c1 | inactive |
| CC1=C2C[C@H]3O[C@@]3(C)CCC3O[C@@]3(C)C[C@@]2(O)OC1=O (stereo not given in full) | inactive |
| Cc1ncc(Cl)cc1NCc1ccc(C(=O)NC(CC2CCCC2)C(=O)NC2CC2)s1 (stereo not given) | inactive |
| CC1=C(CC(=O)O)c2cc(F)ccc2C1=Cc1ccc(S(C)(=O)=O)cc1 | inactive |
| CC1(C)CCC(C)(C)c2cc3c(cc21)Sc1ccccc1N=C3c1ccc(C(=O)O)cc1 | inactive |
| CC1(C)CC[C@]2(C(=O)O)CC[C@]3(C)C(=CCC4[C@@]5(C)C[C@@H](O)[C@H](O)[C@@](C)(CO)C5CC[C@]43C)C2C1 (stereo not given in full) | inactive [at 17.4 µM] |
